# aDG glyco act – activators of alpha-DG glycosylation, primary screen, uHTS, Pro5-aDG cells, AlphaScreen; alpha-DG glycosylation AlphaScreen (IIH6); 0% Pro5, 100% B10-LARGE cell signal; activation, % at 10 µM; 0.22% of 360,000 active; AID 624168, 2012;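 active = activation of at least 8% versus controls, or a plate z-score of at least 8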;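 note: Pro5 are CHO cells carrying HIG-tagged alpha-DG that lacks glycosylation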
# CRFBP-R2 agonist – agonists of CRF-BP/CRF-R2 complex, primary screen, cell-based, HEK293, calcium dye fluorescence, uHTS; calcium dye fluorescence (FLIPR); percent of saturating CRF peptide response; CRF-binding protein / CRF receptor 2 complex (human); 0.46% of 350,000 active; activation, % at 13.2 µM;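 active = activation of at least 50%, plus an integration ratio under a set limit after plate pattern correction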;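 note: plate controls were neutral control wells without compound for no effect and CRF at EC100 for full effect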
# FAS TE block – FAS thioesterase domain inhibitors, primary screen, biochemical, fluorescence intensity, uHTS; recombinant FAS-TE, OMFH fluorogenic substrate, fluorescence endpoint; Fatty acid synthase (Homo sapiens), P49327; 0.67% of 360,000 active; AID 602261, 2012; inhibition, % at 15 µM;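 active = compounds whose normalised, plate-corrected inhibition of enzyme fluorescence in the single-dose primary screen is 50% or more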;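 note: 0% = DMSO with enzyme and 100% = substrate without enzyme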
# Cardio protect – cardioprotection against H2O2-induced cell death, primary screen, uHTS, H9c2 cells, ATPLite luminescence; H9c2 cardiomyocytes, H2O2 injury protection, 2 h; protection from H2O2 cell death, % at 20 µM; 0.63% of 360,000 active;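 active = compounds giving at least 50% protection of heart cells from peroxide-induced death in the single-dose screen, raw or plate-pattern-corrected value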;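 note: 0% = DMSO wells with peroxide and 100% = DMSO wells without peroxide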
# CRFBP-R2 block – antagonists of CRF-BP/CRF-R2 complex, primary screen, cell-based, HEK293, calcium dye fluorescence, uHTS; CRF-induced calcium fluorescence; inhibition, % at 11.8 µM; 0.59% of 350,000 active; AID 588475, 2011;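 active = inhibition of the ligand-induced calcium signal above about 50% at the single tested concentration, limit read from the data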
# PfG6PD inh – PfG6PD enzyme inhibitors, primary screen, biochemical, fluorescence intensity, uHTS. inhibition, % at 20 µM. 0.78% of 350,000 active. PfGluPho enzyme, NADPH resazurin-diaphorase fluorescence. AID 504690, 2011. glucose-6-phosphate dehydrogenase-6-phosphogluconolactonase (Plasmodium falciparum 3D7);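 active = inhibition reaching at least a set limit at 20 µM in the primary screen, cut at about 59% in these data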;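 note: 0% = DMSO wells with substrate and 100% = DMSO wells lacking glucose-6-phosphate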
# The depositor's hits bear a star; · = no result shown. Only some compounds are listed: those with a hit (about 3.2% of all), similar ones and a draw of the others.
SMILES,aDG glyco act,CRFBP-R2 agonist,FAS TE block,Cardio protect,CRFBP-R2 block,PfG6PD inh
O=S1(=O)CC(N2CCCC2)CN1Cc1ccccc1 (stereo unspecified),0,·,-6,-2,·,·
CCOC(=O)C1C(c2cccc([N+](=O)[O-])c2)C2C(=O)NN=C2CC1(C)O (stereo unspecified),0,0,-3,-4,4,12
CCCCNC(=S)N(Cc1c(C)noc1C)c1ccccc1,0,-2,-6,-3,11,-7
CN(C(=O)CSCC(=O)O)C1CCCCC1,0,0,-10,-2,1,-5
CC(C)NC(=O)C1(C)CN(S(C)(=O)=O)CC(=O)N1CCc1ccccc1F (stereo unspecified),0,·,·,·,·,·
CC(=O)Nc1cc(-c2ccc(F)cc2)cn2c(-c3ccc(F)cc3)cnc12,0,·,4,2,·,·
COc1cccc(CN(C)C(=O)c2cccc(S(=O)(=O)N3CCN(c4ccccc4)CC3)c2)c1OC,1,0,28,-16,117*,11
Cc1cccc(OCCCC(=O)NNC(=O)CCN2CCN(c3ccccc3)CC2)c1,0,-1,-4,2,-4,-5
O=C(O)COc1ccc2c3c(c(=O)oc2c1)CCCC3,0,1,0,0,22,-2
O=C(O)CNS(=O)(=O)c1ccc2c3c(cccc13)C(=O)N2,0,11,-6,1,9,16
O=[N+]([O-])c1ccc(/C=C/C2=NN(c3ccccc3)C(c3ccco3)C2)cc1 (stereo unspecified),0,182*,36,-1,-174,22
COc1ccc2nc3ccccc3nc2c1NC(=O)c1ccc(Cl)cc1Cl,0,178*,-150,-2,-150,-6
COc1ccccc1N1C(C)=CC(=C(C#N)c2nc3ccccc3s2)C=C1C,1,109*,39,-6,-90,-9
Cc1ccc(C(=O)NC(=S)NNC(=O)COc2ccccc2C)cc1,0,114*,-2,10,-50,-3
O=C1CCCN2N=C(SCC(=O)N3N=C(c4ccc(Br)cc4)CC3c3ccc(F)cc3)SC2=N1 (stereo unspecified),0,0,45,-3,0,5
CSCCC(NC(=O)c1cccc(S(=O)(=O)N2CCN(C(C)=O)CC2)c1)c1nc2ccccc2[nH]1 (stereo unspecified),0,1,-2,6,-1,-17
COc1ccc(C(=O)Nc2ccccn2)cc1S(=O)(=O)N1CCOCC1,0,0,-2,0,-5,7
Cc1cc(S(=O)(=O)NCc2ccncc2)c(C)cc1Br,4,0,5,-20,-2,-7
CC(C)n1c(O)c(N=NC(=O)C2COc3ccccc3O2)c2ccccc21 (stereo unspecified),0,-6,20,27,68*,-7
CC(=O)Nc1nc(-c2ccc(Cl)cc2)ns1,0,1,2,-12,-5,16
Cc1ccc(NCC(=O)c2ccccc2)cc1Cl,0,-2,-4,8,-2,-35
CCCCn1c(=O)c(CCC(=O)OCC(=O)NCc2ccc(OC)c(OC)c2)nc2ccccc21,0,0,-1,-8,6,8
COc1ccc(-c2nnc(NC(=O)c3ccc(S(=O)(=O)N4CCCc5ccccc54)cc3)o2)cc1,4,0,16,63*,2,-32
O=C(CCNS(=O)(=O)c1c(Cl)cccc1Cl)OCC(=O)c1ccccc1,0,0,-1,4,19,-20
O=C1NC(=O)/C(=C\c2ccc(O)cc2O)S1,0,2,-6,19,6,-1
SMILES,aDG glyco act,CRFBP-R2 agonist,FAS TE block,Cardio protect,CRFBP-R2 block,PfG6PD inh
Cc1nn(-c2cc(C(F)(F)F)ccc2Cl)c2nc(C(Cl)(Cl)Cl)[nH]c(=O)c12,0,0,-3,-7,52*,-21
COc1ccccc1NC(=O)CSc1nnnn1-c1ccc(F)cc1,0,-2,4,7,7,-4
CC1CCCC(C)N1C(=O)CSc1nc2ccccc2c(=O)[nH]1 (stereo unspecified),0,1,-3,70*,-2,0
CC(C)c1cc(N2CCN(C(=O)c3ccco3)CC2)n2c(nc3ccccc32)c1C#N,0,-4,9,52*,0,-10
O=C(CCCSc1ccccc1)Nc1nc(-c2ccccn2)cs1,2,8,0,64*,-16,10
Cc1cc(C)c(S(=O)(=O)N2CCCC(C(=O)NCc3ccncc3)C2)c(C)c1 (stereo unspecified),0,1,-6,1,-12,1
COc1ccccc1/C=C/c1nc(S(=O)(=O)c2ccccc2)c(N(C)C)o1,1,-1,17,-1,72*,-4
O=[N+]([O-])c1ccc2[nH]c(O)c(N=NC3CCS(=O)(=O)C3)c2c1 (stereo unspecified),0,1,-1,3,7,6
COc1cc(/C=N/NC(=O)c2ccncc2)ccc1OC(=O)c1cccc(Br)c1,0,0,7,10,-29,-2
O=C1c2ccccc2S(=O)(=O)c2cc(C(=O)N(c3ccccn3)c3ccccn3)ccc21,0,173*,-12,8,-58,-3
O=C(c1ccc2c(c1)OCO2)C1CCCN(Cc2cc(F)ccc2-n2cccn2)C1 (stereo unspecified),0,56*,0,-3,-50,-3
O=C(O)c1cccc(N/C(=N\S(=O)(=O)c2ccccc2)c2ccccc2)c1,0,10,-5,-1,84*,-14
CN(C)Cc1c(O)ccc2cc(-c3nc4ccccc4n3C)c(=O)oc12,0,20,-5,11,1,7
CCOC(=O)/C(=C\c1ccc(N2CCC(c3ccccc3)=N2)cc1)C(C)=O,1,99*,-10,-6,-105,14
C=C(C)C1CC=C(C)/C(=N/NC(=O)CCC(=O)Nc2ccccc2Cl)C1 (stereo unspecified),0,-4,2,-1,-12,-6
COc1ccc(/C(C)=N/NC(=O)c2cccc(S(=O)(=O)N3CCCC3)c2)c(O)c1,1,·,4,70*,·,·
O=C(NCc1ccccc1C(F)(F)F)c1cccc2c1C(=O)c1ccc(N3CCCCC3)cc1S2(=O)=O,0,76*,-44,10,-42,-20
O=C(Nc1ccccc1)c1cccc2c(-c3cccnc3)coc12,0,·,6,63*,·,·
COc1ccc(C)cc1NCc1cccc(OC)c1OC,0,-3,5,-2,78*,13
C/C(=N\NC(=O)CSCc1ccc([N+](=O)[O-])cc1)c1ccccc1O,0,1,20,63*,17,-55
CC(C)CC[n+]1ccccc1/C=C/c1ccc(N(C)C)cc1,0,51*,-7,-18,-73,-2
CN1CCN(c2ccc(-c3cccc(NC(=O)COc4ccc(Cl)cc4Cl)c3)nn2)CC1,5.2*,·,-5,-19,·,·

# High-throughput results from PubChem BioAssay.
